This is one part of a sample in which hits are shown more often than they occur.
miR122 inh = raises miR-122 sensor activity in Huh7 cells; Huh7 psiCHECK-miR122 Renilla luciferase sensor, 48 h; activation, % at 12.5 µM; actives 0.14% (n = 340,000); AID 623901;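 active = mean activation of 30% or more, with every replicate also reaching 30%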;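 note: 0% = median of neutral control wells and 100% = median of positive control wells; higher luciferase signal means stronger suppression of miR-122 activity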
The depositor's hits bear a star.

SMILES	miR122 inh
C[C@@H]1CN([C@@H](C)CO)C(=O)c2cc(-c3cccc(C(=O)N(C)C)c3)cnc2O[C@@H]1CN(C)C(=O)Cc1ccccn1	-0.4
CO[C@H]1CN(C)C(=O)c2cc(NC(=O)c3ccc(F)cc3)ccc2OC[C@H](C)N(C)C[C@H]1C	1.0
CN1C(=O)c2cc(NC(=O)c3cccs3)ccc2OC[C@H]2O[C@@H](CC(=O)N3CCCCC3)CC[C@H]21	36.7*
COc1ccccc1C#Cc1ccc2c(c1)O[C@@H](CN(C)Cc1ccncc1)[C@H](C)CN([C@@H](C)CO)S2(=O)=O	10.7
COc1cccc(NC(=O)N(C)C[C@@H]2Oc3ncc(C#Cc4ccccc4)cc3C(=O)N([C@@H](C)CO)C[C@H]2C)c1	3.7
Cc1ccc(NC(=O)c2nc(C)n(-c3ccc([N+](=O)[O-])cc3)n2)cc1	42.9*
COc1ccc(-c2ccc3c(c2)O[C@H](CN(C)C(=O)Nc2ccccc2F)[C@H](C)CN([C@@H](C)CO)S3(=O)=O)cc1	31.8*
CC(C)CC#Cc1cnc2c(c1)C(=O)N([C@@H](C)CO)C[C@H](C)[C@H](CN(C)C(=O)Nc1cc(F)ccc1F)O2	12.6
COc1ccccc1C#Cc1ccc2c(c1)O[C@@H](CN(C)Cc1cncnc1)[C@@H](C)CN([C@@H](C)CO)S2(=O)=O	3.7
C[C@@H]1CN([C@H](C)CO)S(=O)(=O)c2ccc(-c3ccc(C(=O)N(C)C)cc3)cc2O[C@@H]1CN(C)C(=O)C1CCOCC1	19.9
C[C@H]1CN([C@@H](C)CO)S(=O)(=O)c2ccc(-c3ccccc3)cc2O[C@H]1CN(C)Cc1cncnc1	0.6
COCC(=O)N(C)C[C@H]1Oc2cc(-c3ccc(C#N)cc3)ccc2S(=O)(=O)N([C@@H](C)CO)C[C@H]1C	50.8*
CCCC#Cc1cnc2c(c1)C(=O)N([C@H](C)CO)C[C@H](C)[C@H](CN(C)C(=O)c1ccccc1)O2	-98.0
C[C@H](CO)N1C[C@H](C)[C@@H](CN(C)C(=O)Nc2ccccc2)Oc2ccc(NC(=O)Cc3ccccc3)cc2CC1=O	0.1
Cc1ccc(S(=O)(=O)N(C)C[C@@H]2Oc3cc(-c4cccc(F)c4)ccc3S(=O)(=O)N([C@@H](C)CO)C[C@H]2C)cc1	9.0
COc1cccc(C(=O)Nc2ccc3c(c2)C(=O)N(C)[C@@H]2CC[C@@H](CC(=O)N[C@H](C)c4ccccc4)O[C@@H]2CO3)c1	46.7*
C[C@H](CO)N1C[C@H](C)[C@@H](CN(C)Cc2ccc3c(c2)OCO3)Oc2ncc(Br)cc2C1=O	-2.7
CCCC#Cc1cnc2c(c1)C(=O)N([C@@H](C)CO)C[C@@H](C)[C@H](CN(C)Cc1cccnc1)O2	5.5
COc1ccccc1C#Cc1ccc2c(c1)O[C@H](CN(C)Cc1cccnc1)[C@@H](C)CN([C@@H](C)CO)S2(=O)=O	40.5*
Cc1noc(C)c1NC(=O)N(C)C[C@H]1Oc2cc(C#CCC(C)C)ccc2S(=O)(=O)N([C@@H](C)CO)C[C@@H]1C	-37.1
COc1ccc(NC(=O)N2CCCCN3[C@H](CO)[C@H](c4ccc(C#CCC(C)C)cc4)[C@H]3C2)cc1	33.7*
COc1ccccc1-c1cnc2c(c1)C(=O)N([C@@H](C)CO)C[C@H](C)[C@@H](CN(C)C(=O)c1ccccc1)O2	-4.6
COc1ccc(C#Cc2ccc3c(c2)O[C@@H](CN(C)C(=O)NC2CCCCC2)[C@H](C)CN([C@@H](C)CO)S3(=O)=O)cc1	-16.6
COc1ccc(C#Cc2ccc([C@H]3[C@H](CO)N4CCCCN(C(=O)Nc5ccccc5)C[C@@H]34)cc2)cc1	35.1*
COc1cccc(-c2cnc3c(c2)C(=O)N([C@H](C)CO)C[C@@H](C)[C@@H](CN(C)CC2CCOCC2)O3)c1	10.2
SMILES	miR122 inh
CCNC(=O)Nc1ccc2c(c1)C(=O)N(C)[C@H]1CC[C@H](CC(=O)NCCN3CCCC3)O[C@@H]1CO2	36.7*
CCC(=O)N(C)C[C@@H]1Oc2ncc(C#Cc3cccnc3)cc2C(=O)N([C@H](C)CO)C[C@@H]1C	-4.2
C[C@@H]1CN([C@H](C)CO)S(=O)(=O)c2ccc(/C=C/c3ccccc3)cc2O[C@H]1CN(C)C(=O)Nc1cccc(F)c1	-16.3
COCC(=O)N(C)C[C@@H]1Oc2cc(-c3ccccc3)ccc2S(=O)(=O)N([C@@H](C)CO)C[C@H]1C	4.5
COc1ccc(S(=O)(=O)N(C)C[C@@H]2Oc3cc(-c4cccc(F)c4)ccc3S(=O)(=O)N([C@@H](C)CO)C[C@H]2C)cc1	39.7*
C[C@H]1CN([C@@H](C)CO)C(=O)c2cc(-c3cccc(C#N)c3)cnc2O[C@@H]1CN(C)C	-0.5
C[C@@H]1CN([C@H](C)CO)S(=O)(=O)c2ccc(C#C[C@@H](C)O)cc2O[C@@H]1CN(C)Cc1cccnc1	-3.4
COc1ccc(-c2cc(C3CCN(c4ccc(C(C)=O)cc4[N+](=O)[O-])CC3)[nH]n2)cc1	44.6*
C[C@H](CO)N1C[C@H](C)[C@@H](CN(C)Cc2ccccn2)Oc2ncc(C#Cc3ccc(F)cc3)cc2C1=O	3.3
C[C@@H]1CN([C@@H](C)CO)S(=O)(=O)c2ccc(-c3ccc(C(=O)N(C)C)cc3)cc2O[C@@H]1CN(C)C	1.7
COCC(=O)N(C)C[C@H]1Oc2cc(C#CC(C)C)ccc2S(=O)(=O)N([C@H](C)CO)C[C@H]1C	21.2
C[C@@H]1CN([C@H](C)CO)C(=O)c2cc(-c3cccnc3)cnc2O[C@H]1CN(C)Cc1ccc(Oc2ccccc2)cc1	-0.4
C[C@H]1CN([C@@H](C)CO)C(=O)c2cc(-c3cccnc3)cnc2O[C@@H]1CN(C)Cc1ccc(Oc2ccccc2)cc1	6.2
COc1cccc(NC(=O)N(C)C[C@H]2Oc3cc(C#Cc4ccncc4)ccc3S(=O)(=O)N([C@@H](C)CO)C[C@@H]2C)c1	-38.8
Cc1cc(OCC(O)CN2CCOCC2)cc(C)c1Cl (stereo unspecified)	-90.7
C[C@@H]1CN([C@H](C)CO)S(=O)(=O)c2ccc(/C=C/c3ccccc3)cc2O[C@H]1CN(C)C(=O)c1ccccc1	-8.5
COc1cccc(C#Cc2ccc3c(c2)O[C@@H](CN(C)C(C)=O)[C@@H](C)CN([C@@H](C)CO)S3(=O)=O)c1	-4.4
CCCC(=O)Nc1ccc2c(c1)C(=O)N(C)[C@H]1CC[C@@H](CC(=O)NCC(F)(F)F)O[C@H]1CO2	-143.3
C[C@H]1CN([C@@H](C)CO)S(=O)(=O)c2ccc(-c3ccc(C#N)cc3)cc2O[C@H]1CN(C)C(=O)C1CC1	-10.7
C[C@H](CO)N1C[C@H](C)[C@@H](CN(C)Cc2cccnc2)Oc2cc(C#C[C@@H](C)O)ccc2S1(=O)=O	-1.3
COc1ccc(NC(=O)Nc2ccc3c(c2)OC[C@H](C)NC[C@@H](C)[C@@H](OC)CN(C)C3=O)cc1	-1.6
C[C@@H]1CN([C@@H](C)CO)S(=O)(=O)c2ccc(-c3cncnc3)cc2O[C@@H]1CN(C)C(=O)Cc1cccnc1	-10.4
C[C@@H](O)C#Cc1ccc2c(c1)O[C@H](CN(C)Cc1cncnc1)[C@@H](C)CN([C@@H](C)CO)S2(=O)=O	-0.1
C/C=C/c1ccc2c(c1)O[C@@H](CN(C)C(=O)c1ccc3c(c1)OCO3)[C@H](C)CN([C@@H](C)CO)S2(=O)=O	-31.5
C[C@H]1CN([C@@H](C)CO)C(=O)c2cc(/C=C/c3ccccc3)cnc2O[C@H]1CN(C)C(=O)Cc1ccccn1	1.3
Cc1ccc(-c2cnc3c(c2)C(=O)N([C@H](C)CO)C[C@@H](C)[C@H](CN(C)CC2CCCCC2)O3)cc1	32.1*
C[C@H](O)C#Cc1ccc2c(c1)O[C@H](CN(C)Cc1cncnc1)[C@@H](C)CN([C@H](C)CO)S2(=O)=O	-17.2
COCC(=O)N(C)C[C@H]1Oc2ncc(/C=C/c3ccccc3)cc2C(=O)N([C@H](C)CO)C[C@H]1C	3.5
C[C@H](CO)N1C[C@H](C)[C@H](CN(C)Cc2ccccn2)Oc2ncc(Br)cc2C1=O	-3.2
